Experimental data taken from PubChem BioAssay AID1209 (Sanford-Burnham Center for Chemical Genomics, 2008).
The whole screen tested about 190,000 compounds, of which about 810 (0.43%) were called active. Cut-off read from the data, not from the text of the source: active = inhibition above about 50%; inactive = the rest. The sample as a whole holds a higher share of actives than the screen did.

Biological target: Mannose-6-phosphate isomerase (Homo sapiens) (UniProt P34949)
Experiment: inhibitors of human PMI, primary screen, biochemical, fluorescence intensity, coupled assay (AID 1209);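 note: plate controls were DMSO vehicle for no effect and wells lacking substrate for full effect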
Conditions: purified PMI enzyme, at 20 µM, hits give high values

Mannose-6-phosphate isomerase (Homo sapiens), sequence (P34949 whole entry, looked up): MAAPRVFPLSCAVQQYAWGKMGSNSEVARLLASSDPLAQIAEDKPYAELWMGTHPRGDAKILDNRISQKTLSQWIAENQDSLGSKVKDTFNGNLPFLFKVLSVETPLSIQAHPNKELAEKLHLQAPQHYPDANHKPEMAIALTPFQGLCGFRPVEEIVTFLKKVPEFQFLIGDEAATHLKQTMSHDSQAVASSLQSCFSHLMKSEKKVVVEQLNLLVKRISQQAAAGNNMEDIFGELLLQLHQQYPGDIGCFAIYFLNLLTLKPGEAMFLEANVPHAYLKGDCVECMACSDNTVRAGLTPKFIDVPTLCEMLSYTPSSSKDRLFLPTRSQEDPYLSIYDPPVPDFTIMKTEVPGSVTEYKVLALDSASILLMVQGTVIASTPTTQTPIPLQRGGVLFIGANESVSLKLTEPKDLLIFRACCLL

inhibition, active:
COc1cc(O)c(NC(C)=O)c2nonc12 64.6%
CCOC(=O)C1CCN(Cc2ccc(O)c3ncccc23)CC1 67%
CCS(=O)(=O)c1ccc2oc(Nc3ccc(C(C)C)cc3)nc2c1 63.4%
O=C(Nc1ccc(N2CCOCC2)c2nonc12)C1CCCC1 53.4%
O=[N+]([O-])C1=CC=C2C(=NC3(CCCCC3)N2O)C1=NCCc1ccccc1 62.9%
O=C(CS(=O)(=O)c1ccc(Cl)cc1)NCCS(=O)(=O)c1ccc(Cl)cc1 59.5%
Oc1ccc2ccccc2c1C=NC12CN3CCN(CN(C3)C1)C2 67.7%
CCCC(=O)n1nc(-c2cccnc2)nc1NCc1ccc(OC)cc1 86.5%
NC(=S)Nc1cc2ccccc2c2ccccc12 67.5%
CCOC(=O)c1sc(=S)n(-c2cc(OC)ccc2OC)c1N 65.3%

inhibition, inactive:
CCN(CC)S(=O)(=O)c1ccc2c(c1)nc(CCC(=O)Nc1ccc(N3CCOCC3)cc1)n2C 3.7%
Cc1ccc(C)n1-c1cc(S(=O)(=O)N2CCOCC2)ccc1N1CCCC1 9.8%
Cn1c(=O)c2c(ncn2CC(=O)Nc2cccc(S(=O)(=O)Nc3ccccc3F)c2)n(C)c1=O 25.8%
O=C(Nc1cccc(C(=O)N2CCOCC2)c1)NC1CCCCC1 8.1%
CCN(CC)CCn1c(=N)n(CC(O)c2ccc(OC)c(OC)c2)c2ccccc21 (stereo not drawn) -0.3%
CCC(C)(C)n1nnnc1C(c1cc2cc(C)ccc2[nH]c1=O)N1CCCc2ccccc21 (stereo not drawn) 44.4%
CCOC(=O)/C(C(=O)Nc1ccc(Br)cc1)=C1/NC(C)(C)Cc2ccccc21 3.3%
Cc1cc(N)n(-c2ccccc2C)n1 11.2%
O=S1(=O)NC(=NCCc2ccccn2)c2ccccc21 -7.8%
Cc1ccc(C(=O)c2ccccc2C(=O)OCC(=O)NCC2CCCO2)cc1 (stereo not drawn) 1.4%
O=C(NC(=S)Nc1cccc2cnccc12)c1ccccc1 22.7%
Cc1ccccc1Cn1c(=O)sc2ccccc2c1=O 6%
CC(NS(=O)(=O)c1ccccc1)C(c1cccs1)N1CCN(C)CC1 (stereo not drawn) 1.7%
CN1C(=S)SC(N(O)C(=O)Nc2cccc3ccccc23)C1(C)C (stereo not drawn) 37.9%
CC(C)(C=O)C1=CC(=O)c2ccccc2C1=O -17.2%
COc1cccc(/C=N/NC(=O)Cn2ccnc2C)c1 14.6%
O=C(N1CCCCCC1)n1c(Cc2ccccc2)nc2ccccc21 -0.4%
CCC(=O)NC(c1cccs1)c1ccc2cccnc2c1O (stereo not drawn) 33.8%
Cc1ccc(S(=O)(=O)CCC(=O)Nc2ccc(F)cc2)cc1 6.5%
Cc1ccc(C)c(N2CCN(C(c3ccc(N(C)C)cc3)c3nnnn3C(C)(C)C)CC2)c1 (stereo not drawn) 12.6%
Cc1ccccc1Cn1ccc(NC(=O)c2cnn3cccnc23)n1 10.4%
O=C1OC(Nc2cc(Br)cc3cccnc23)c2ccccc21 (stereo not drawn) 14.2%
Cc1ccc(-n2nc3c4c(cccc4c2=O)-c2ccccc2-3)cc1 14.2%
CCOC(=O)C1=C(C)N(C)C(=O)NC1c1c(C)nn(-c2ccc(C)cc2)c1Cl (stereo not drawn) -6.5%
N#C/C(=C\c1ccccc1)C(=O)NC(=O)Oc1ccccc1 11.3%
COc1ccc(NS(=O)(=O)c2ccc(N3CCOCC3)c(NC(=O)c3ccc(F)cc3)c2)cc1 11.8%
CCN1CCN(S(=O)(=O)Cc2ccccc2)CC1 -0.2%
Cc1ccc(NS(=O)(=O)c2ccccc2[N+](=O)[O-])cc1C -10.7%
CCC(C)CCCCNC1=NCCS1 (stereo not drawn) -16.3%
Cc1cc(C)c(C(=O)COC(=O)Cn2cnnn2)cc1C -10.7%
N#CCCN1CCN(C(=S)c2ccc(-c3ccc(Cl)cc3)o2)CC1 25.7%
COc1ccc2c(c1)CCc1sc(NC(=O)c3ccc(C)cc3)nc1-2 19.4%
O=c1c2c([nH]c3ccc(Br)cc13)CCCC2 -15.1%
COc1cccc(S(=O)(=O)N2CCOCC2)c1 1.2%
Cc1cccc(N=C2NC(=O)c3cc([N+](=O)[O-])ccc32)c1 -1.4%
Cc1ccc2c(nc3s/c(=C/c4cccs4)c(=O)n32)c1C -7.9%
O=C(O)CC(NC(=O)COc1ccc(Cl)cc1Cl)C(=O)O (stereo not drawn) 4.9%
CCOC(=O)N1CCN(c2nc(C)cc(C(F)(F)F)n2)CC1 15.5%
COc1cccc(NC(=S)N2CCN(c3ccccn3)CC2)c1 12.3%
COc1ccc(C(=O)C2CCCN(C(=O)c3ccccc3C(C)=O)C2)cc1F (stereo not drawn) -0.2%
CN(C)CCCN(C(=O)COc1ccc(Cl)cc1)c1nc2ccc(F)cc2s1 -8%
CN(C(=O)CS(=O)(=O)c1cn(CC(=O)N2CCOCC2)c2ccccc12)c1ccccc1 -4.3%
O=c1c2ccccc2oc2nc(-c3ccco3)n(-c3ccccc3)c(=O)c12 1.3%
CCOC(=O)C1=C(C)N(C)C(=O)NC1c1c(C)nn(-c2ccccc2)c1C (stereo not drawn) -0.2%
Cc1cccc(C)c1NC(=O)CSc1nnc([C@H](C)NC(=O)OC(C)(C)C)o1 -1.6%
O=C(O)c1nn(-c2ccccc2)c(-c2ccccc2)c1C(=O)c1ccccc1 -12.5%
N#CC1=C2SCN(Cc3ccco3)CN2C(=O)CC1c1ccc(Cl)cc1 (stereo not drawn) 28.7%
COc1ccc2[nH]c(=S)[nH]c2c1 16.4%
O=C(COC(=O)c1ccc(S(=O)(=O)N2CCCC2)cc1)Nc1cccnc1Cl -7.2%
O=C(CCN1CCOCC1)c1ccccc1 -1.6%
CCOc1cc(C2NC(=O)NC(c3ccccc3)=C2C(C)=O)ccc1OC(C)=O (stereo not drawn) 7%
O=C(CNC(=O)c1ccc(S(=O)(=O)N2CCCC2)cc1)N/N=C/c1ccc(Cl)cc1Cl 9.4%
Cc1cc(C)n2nc(C(=O)OCCOc3ccc(Br)cc3)nc2n1 7.1%
